These results are taken from PubChem BioAssay AID493114 (The Scripps Research Institute Molecular Screening Center, 2011).

The other results are listed elsewhere or left out. Values without a mark were called inactive.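 Rule for the calls: active = mean percent activation across triplicates above a set limit taken from the earlier primary procaspase-3 screen; inactive = the rest.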

Sequence of Caspase-3 (Homo sapiens) (P42574 whole entry D9A/D28A/D175A): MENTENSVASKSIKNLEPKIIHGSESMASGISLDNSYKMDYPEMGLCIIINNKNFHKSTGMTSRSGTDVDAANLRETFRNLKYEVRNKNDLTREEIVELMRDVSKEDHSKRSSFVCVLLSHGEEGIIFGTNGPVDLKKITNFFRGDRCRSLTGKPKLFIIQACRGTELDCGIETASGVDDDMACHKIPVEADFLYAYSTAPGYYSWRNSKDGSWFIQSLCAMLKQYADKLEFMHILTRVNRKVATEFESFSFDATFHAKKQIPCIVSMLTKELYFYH

The test has as its target Caspase-3 (Homo sapiens) (UniProt P42574). The test is described as follows: procaspase-3 activators, counter-screen for dual procaspase-3/7 activator project, biochemical, absorbance, PC-3 D3A mutant, human (AID 493114).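 Note: 0% = DMSO wells and 100% = DMSO wells with 5 µM added PC-3 D3A.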 The note with it: recombinant PC-3 D3A, Ac-DEVD-pNA absorbance 405 nm; at 8.5 µM; hits give high values; 100% = enzyme control; aspartates 9, 28, 175 changed to alanine.
`O=C1OCCN1C(=O)[C@H]1[C@H](c2ccc(F)cc2)C(c2ccccc2)=NN1c1ccc(Br)cc1`: the activation is -28.8%. `COc1ccc(-c2onc3ccc(C(C)=O)cc23)cc1`: the activation is -28%. As for `CCN(CC)c1ccc2oc(=O)c(C)nc2c1`, the figure is -12.2%; as for `Nc1cccc2c1C(=O)N(Cc1nnc(-c3ccccc3Br)o1)C2=O`, -28.5%; as for `COc1ccc(/C=N/Nc2nc3ccccc3c(=O)[nH]2)cc1`, 0.42%. `CC(=O)Oc1ccc2c(C)c(CC(C)O)c(=O)oc2c1` (stereo not given): the activation was -29.8%.

In the case of `COc1ccccc1N=Cc1c(O)c2ccccc2oc1=O`, the activation is -28.6%. Consider `CCOC(=O)C1(CCOC)CCN(Cc2cc3ccccc3s2)CC1`, for which the activation is 2.49%. As to `CCCCOC(=O)Cn1c(=O)n(CC(=O)OCCCC)c2cc(C)ccc21`, the activation is 2.96%. Consider `COc1ccc(Nc2ncnc3sc(-c4ccccc4)cc23)c(OC)c1`, for which the activation was -22.7%.

Regarding `COc1ccc2sc(-c3ccc(S(C)(=O)=O)cc3)c(C#Cc3cncn3C)c2c1`, the activation is -29.9%. The result for `CC1(C)Cc2c(C#N)c(SCc3nc4ccccc4[nH]3)nc(N3CCOCC3)c2CO1` reads -28.2%; that for `CNS(=O)(=O)c1cccc(C(=O)NC2CCCc3ccccc32)c1` (stereo not given), 2.51%; that for `Fc1ccc(N2N=C(c3cccs3)CC2c2ccco2)c(F)c1` (stereo not given), -29.1%. The result for `COc1ccc(Nc2ncc(C(=O)N3CCN(c4ccccc4OC)CC3)c3ccccc23)cc1` reads 0.74%.
